Source: PubChem BioAssay
TSHR antag: human thyrotropin receptor antagonism. P16473. TSHR-expressing cells, TSH-stimulated cAMP HTRF, 2 h; hits give low values. activity change, negative = inhibition, % at 11.5 µM. hit rate 0.2% among 330,000;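 active = activity change below a set negative limit, meaning inhibition stronger than a set level, cut at about -70% in these data; inconclusive = activity change between two set negative limits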
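TSHR-expressing cells were treated with compounds, then stimulated with TSH at EC80 (4nM final) for 2 hours at 37 deg C. Cellular cAMP was measured by HTRF competition between lysate cAMP and cAMP-d2 for a cryptate-labelled anti-cAMP antibody.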
VP16 counter: inhibits Gal4-VP16 luciferase reporter, ROR gamma counter-screen; Drosophila S2 Gal4-VP16 UAS-luciferase, luminescence, 20 h; Potency, µM (highest dose often 53.6 µM), most hits filed as inhibitors; hit rate 3.5% among 310,000; AID 2546;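 also: Gal4-VP16 expression switched on by copper sulfate through the metallothionein promoter; nearly all actives have a fitted effect of over 50% in size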
ELG1 repair inh: blocks ELG1-dependent DNA repair in HEK293T cells. Potency, µM (titrated, usually from 46.1 µM), usual class: inhibitors. hit rate 2.3% among 330,000. HEK293T ELG1-luciferase reporter, luminescence, 16 h; DNA damage induced by 5-fluorouridine. AID 504467; also: nearly all actives have a fitted effect of over 55% in size
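Reporter activity after DNA damage by 5-fluorouridine is monitored. Compound-treated cells incubate 16 hr at 37 °C, then ONE-Glo is added for 30 min before luminescence reading.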
RORg inh: ROR gamma (mouse) transcription inhibition | hit rate 5.4% among 310,000 | P51450 | Drosophila S2 Gal4-RORgamma UAS-luciferase reporter, 20 h | Potency, µM (top dose mostly 53.6 µM), usual class: inhibitors; also: nearly all actives have a fitted effect of over 60% in size
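ROR gamma transcriptional activity was tracked as Gal4-UAS luciferase output in stably transfected Drosophila Schneider cells, with compound added 1 hr before 700 uM copper sulfate induction and a 20 hr ambient-temperature incubation.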
B2AR arrestin: recruits beta-arrestin to the human beta2-adrenergic receptor | P07550 | beta-arrestin recruitment to beta2AR, cell-based reporter | Potency, µM (top dose mostly 46.1 µM), hits mostly activators | hit rate 0.02% among 330,000 | AID 492947; also: nearly all actives have a fitted effect of over 65% in size
Target sequence (P07550 whole entry, looked up): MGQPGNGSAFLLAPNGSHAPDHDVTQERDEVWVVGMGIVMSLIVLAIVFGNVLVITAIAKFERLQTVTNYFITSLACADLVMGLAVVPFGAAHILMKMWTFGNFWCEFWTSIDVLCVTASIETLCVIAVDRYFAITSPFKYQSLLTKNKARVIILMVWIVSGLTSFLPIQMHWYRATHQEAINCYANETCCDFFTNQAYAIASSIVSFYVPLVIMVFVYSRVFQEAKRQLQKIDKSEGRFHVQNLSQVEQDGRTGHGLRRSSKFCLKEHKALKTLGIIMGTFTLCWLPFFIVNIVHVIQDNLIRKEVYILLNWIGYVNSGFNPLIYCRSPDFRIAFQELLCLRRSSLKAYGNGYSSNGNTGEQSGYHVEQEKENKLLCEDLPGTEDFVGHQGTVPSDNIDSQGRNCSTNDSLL
A number is an active result; n = inactive; u = inconclusive; x = no result shown; [ ] = remark or other dose. Hits are enriched below; roughly 7.5% of the tested compounds scored in any of these assays. Unless noted, calls follow the shape of the dose curve; as a rule, active = well fitted curve in the direction sought with a large enough effect; inconclusive = small, poorly fitted or top-dose-only effect, or another doubt; inactive = no such curve, though single readings can be large; an effect the other way counts as inactive or inconclusive.

SMILES	TSHR antag	VP16 counter	ELG1 repair inh	RORg inh	B2AR arrestin
CCC(=O)N(Cc1cc(=O)[nH]c2ccccc12)c1ccccc1	n	n	n	n	n
C=CCn1c(C)cc(C2=NNC(=Nc3ccc(C)cc3)SC2)c1C	n	n	u	n	n
Cc1cc(C(=O)CSc2nnc(-c3ccc(Cl)cc3)n2C)c(C)n1CC1CCCO1 (centres undefined)	n	n	n	n	n
CSc1ccccc1C(=O)Nc1nc2ccccc2[nH]1	n	u	u	5.01µM	n
CC12CCC(C[N+](C)(CCC[N+](C)(C)C)C1)C2(C)C (centres undefined)	x	n	x	n	x
COc1ccc(OCC(=O)N2N=C(C)CC2(O)C(F)(F)F)cc1 (centres undefined)	n	u	n	6.3µM	n
O=C(CC1C(=O)NCCN1Cc1ccccc1C(F)(F)F)NC1CCCCCC1 (centres undefined)	n	n	u	n	n
COc1ccc(OC)c(CCNC(=O)CCn2nc(C)c3c(C)n(-c4ccccc4)nc3c2=O)c1	n	n	n	n	n
COc1cccc(C(=O)Nc2cccc3ccccc23)c1	n	n	n	n	n
O=C1N[C@@H](c2ccccc2)COC(=O)[C@@H](Cc2ccc(F)cc2)C/C=C\C[C@@H]1CC(=O)N(CCO)Cc1ccccc1	n	x	20.6µM	x	n
O=C(Nc1ccc(N2CCCC2)c(Cl)c1)c1cccnc1	n	n	u	u	n
COc1ccc(C(C)=O)cc1COc1ccc(F)cc1	n	n	n	n	n
O=C(Nc1nnc(-c2ccncc2)o1)c1ccc(Br)s1	n	1.1µM	8.2µM	0.89µM	n
Cc1ccc(NC(=O)c2cccnc2C(=O)O)nc1	n	n	u	n	n
CCC1CSC(Nc2ccc(C(=O)/C=C/c3ccc(OC)c(OC)c3)cc2)=N1 (centres undefined)	n	u	20.6µM	u	n
Cc1ccc(C)c(-c2csc(N/N=C/c3ccco3)n2)c1	n	n	n	15.8µM	n
COc1ccc(-c2csc(NC(=O)c3c(OC)cccc3OC)n2)cc1	n	n	n	n	n
Nc1ccccc1[N+](=O)[O-]	x	n	x	n	x
CC(OC(=O)CCN=C1NS(=O)(=O)c2ccccc21)C(=O)Nc1ccc(S(N)(=O)=O)cc1 (centres undefined)	n	x	n	x	n
C=CCn1c(CSc2nc3ccccc3s2)n[nH]c1=S	n	n	n	n	u
CCNC(=S)N/N=C/c1ccc(-c2ccccc2)o1	n	1.41µM	u	0.316µM	n
CCCCCC(C)NC(=S)NC(=O)c1cc(S(=O)(=O)N2CCOCC2)ccc1C (centres undefined)	n	11.2µM	u	10µM	n
Cc1cc(C(=O)NCCCN2CCN(c3cc(Cl)ccc3C)CC2)n(-c2ccccc2)n1	n	n	u	n	n
CCCCCCC#CC1C=CC(OC(=O)OCC)C(COC(=O)OCC)O1 (centres undefined)	x	n[10 µM]	x	u	x
CC1(C)Cc2c(sc3c2c(=N)n(Cc2ccco2)c(=O)n3CC(=O)Nc2ccccc2)CO1	n	n	9.2µM	n	n
SMILES	TSHR antag	VP16 counter	ELG1 repair inh	RORg inh	B2AR arrestin
CC(C)C[C@H](NC(=O)[C@H](Cc1ccccc1)NC(=O)[C@@H]1CCCN1C(=O)[C@H](CC(=O)O)NC(=O)[C@@H]1CCC(=O)N1)C(=O)N[C@@H](CCCN=C(N)N)C(=O)N[C@@H](Cc1ccccc1)C(N)=O	x	n	x	n	x
CCC[C@H](NC(C)=O)C(=O)N[C@H]1CC(=O)ONCCCC[C@@H](C(N)=O)NC(=O)[C@H](Cc2c[nH]c3ccccc23)NC(=O)[C@H](CCCN=C(N)N)NC(=O)[C@@H](Cc2ccc3ccccc3c2)NC(=O)[C@H](Cc2cnc[nH]2)NC1=O	x	n	x	n	x
C/C(=N\Nc1ccc2nncn2n1)c1ccco1	n	n	u	n	n
Cc1cccc(NC(=S)N(CCN(C)C)Cc2cc3cccc(C)c3[nH]c2=O)c1	n	n	13µM	n	n
CCCc1nc2ccccc2n1CCc1ccccc1	n	n	n	7.1µM	n
COC(=O)Cn1c(C(=O)N(C)C)cc2c1C[C@H]1CN(C(=O)c3ccccc3)[C@@](Cc3ccc(OC)cc3)(C(=O)OC)[C@@H]21	x	n	x	n	x
CC(=O)Nc1ccc(Oc2ccc([N+](=O)[O-])cc2Cl)cc1	n	n	n	n	n
Cc1ccccc1OCCC(=O)Nc1ccc(N2CCOCC2)cc1N1CCOCC1	n	x	n	x	n
NC(N)=NCCCC(NC(=O)C(N)Cc1ccc(O)cc1)C(=O)O (centres undefined)	x	n	x	n	x
CC1(C)Cn2c(nc(=O)c3c2NCN(CCc2ccccc2)C3)S1	n	n	n	n	n
S=C(Nc1cc(Cl)ccc1Oc1ccccc1)N1CCN(c2ccccn2)CC1	n	u	n	11µM	n
CC(=O)c1ccc(NC(=S)Nc2cccc(Cl)c2C)cc1	n	u	n	11µM	n
COC(=O)N1CCC[C@@]2(CCN(C(=O)Nc3cccc(F)c3)C2)C1	x	n	x	n	x
COc1ccccc1N1CCN(C(=O)c2ccc([N+](=O)[O-])s2)CC1	n	n	n	7.94µM	n
COc1ccccc1NC(=O)C1CCN(c2ncnc3c2nc2n3CCCCC2)CC1	n	n	9.2µM	n	n
CCc1ccc(NC(=O)c2nc(S(=O)(=O)Cc3ccccc3)ncc2Cl)cc1	-74	3.2µM	u	0.28µM	n
CCOC(=O)C1(CCCc2ccccc2)CCN(Cc2nccn2CC)CC1	n	u	n	4µM	n
CN(Cc1cc([N+](=O)[O-])c2cccnc2c1O)C1CCCCC1	n	u	n	4µM	n
CCc1nc(Nc2ccccc2O)c2oc3ccccc3c2n1	n	n	n	n	n
C=CCN1C(=O)/C(=C/c2ccc(O)c(OC)c2)S/C1=N/c1nccs1	n	n	23µM	n	n
CC1CCCC(NC(=O)CCCn2c(=S)[nH]c3ccccc3c2=O)C1C (centres undefined)	n	n[10 µM]	u	10µM	n
COc1cc(SC)ccc1C(=O)Nc1nc2ccccc2[nH]1	n	0.316µM	u	0.1µM	n
